High-throughput results: PubChem BioAssay, Broad Institute
This is a sample that favours compounds with a hit; in the whole collection about 3.2% have one here.
rRNA inh HTS = selective bacterial rRNA inhibition in E. coli. GFP signal change (wild-type ribosome), % (no concentration beside the values). E. coli WT GFP vs humanized-ribosome RFP mutants, fluorescence, 24 h; stronger effect = lower value; DMSO median 0, no signal -100. hit rate 1.6% among 350,000;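 active = significant combined selectivity score with lowered wild-type GFP, culture density cut under 30%, mutant RFP and density less affected; inactive = any of these conditions unmet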
PGC1a acetyl inh = PGC1a acetylation modulation, inhibitor mode; AID 651687; hit rate 0.17% among 350,000; U2OS PGC1a acetylation, AlphaScreen anti-acetyl-lysine; with virally co-expressed GCN5 acetyltransferase; inhibition, % at 15.6 µM;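 active = every replicate shows inhibition of at least 40%; inconclusive = mean inhibition at least 40% but some replicate below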
DENV2 CPE rescue = inhibitors of DENV2 cytopathic effect. CPE inhibition, % at 9.99 µM. DENV2-infected cells, cytopathic effect rescue, plate reader. hit rate 1.7% among 350,000; in the data active = CPE inhibition above about 20%, passing the limit was not always enough; inconclusive = no clear call, values can overlap the other calls; tested in BHK-21 cells
CaV13 ICDI inh = Primary screen for inhibitors of IQ motif and Ca2+-dependent inactivation inhibitor domain binding in CACNA1D, Förster resonance energy transfer in living cells, …. HEK cells, CFP/YFP FRET ICDI-IQ, plate reader, 10 min; percent FRET-ratio fall versus neutral wells. inhibition, % at 12.3 µM. hit rate 0.098% among 340,000. AID 743397;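 active = mean replicate inhibition of at least 30% and at least 1% of replicates passing that level; inconclusive = only one of the two criteria is met; inactive = neither criterion is met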
ERAP1 inh = ERAP1 (human) enzyme inhibition. inhibition, % at 10.7 µM. recombinant ERAP1, Leu-AMC fluorescence, 60 min. hit rate 0.15% among 340,000. Q9NZ08. AID 652197;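 active = mean replicate inhibition of at least 30%, or all replicates individually reaching that 30% level; inactive = mean below 30% and not every replicate reaching it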
GSIS activator = primary screen for activators of insulin secretion dependent on glucose, INS-1E cells, GLuc reporter luminescence | INS-1E GLuc reporter insulin secretion, 2-3 h | activation, % at 16.6 µM | hit rate 0.61% among 370,000 | AID 743287;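 active = lowest replicate activation of at least 40%, so every replicate reaches that level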
HepG2 cytotox = cytotoxic compounds in HepG2 cells; HepG2 viability, ATP luminescence, 72 h; 30 tested, under 10 active; AID 743480; activity change, negative = cytotoxicity, unspecified at 26 µM; shares compounds with rRNA inh HTS;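 active = compounds whose fitted half-maximal signal-loss concentration is at most twice their highest valid dose; inconclusive = flat curve with 30 to 70% signal loss, or poor fit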
AID977621 = growth inhibition of wild-type GFP E. coli, dose response, H69 mutant RFP, cherry-pick | shares compounds with rRNA inh HTS | E. coli wild-type GFP strain growth, fluorescence, 24 h | activity change, negative = inhibition at 50 µM | 1,900 tested, under 10 active | AID 977621;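 active = Wild-type ribosome reporter drop at least double the humanized mutant ribosome reporter drop, growth loss under a set limit; inconclusive = no clear call, values can overlap the other calls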;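 also: wild-type GFP and H69 mutant RFP strains grown together 50/50 in each well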
AID977628 = E. coli growth inhibition, wild-type GFP versus h24 humanized RFP strain, dose response, h24 mutant RFP vs wild-type GFP, cherry-pick | shares compounds with rRNA inh HTS | E. coli WT GFP strain growth, fluorescence, 24 h | activity change, negative = inhibition at 50 µM | 1,900 tested, under 10 active | AID 977628;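 active = compound lowering the normal-ribosome reporter at least twice as much as the humanized-ribosome reporter, growth loss under a set limit; inconclusive = no clear call, values can overlap the other calls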;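 also: wild-type GFP and h24 humanized RFP strains co-cultured 1 to 1 per well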
Large screens that a line does not name were inactive (follow-up assays come after a bar, where shown).

CC1Cc2ccccc2N1C(=O)CN1C(=O)NC(C)(CCc2ccccc2)C1=O (stereo unspecified)	rRNA inh HTS -17.9, DENV2 CPE rescue inconclusive | AID977621 inactive | AID977628 inactive
Cc1ccc(S(=O)(=O)N(C(=O)c2ccncc2)c2ccc(OC(=O)c3ccncc3)cc2)c(C)c1	rRNA inh HTS -18.3 (no result: PGC1a acetyl inh) | AID977621 inactive | AID977628 inactive
O=C(NCc1ccccc1)[C@H]1[C@H](CO)[C@H]2Cn3c(ccc(-c4cccc(F)c4)c3=O)[C@@H]1N2	none (no result: PGC1a acetyl inh, CaV13 ICDI inh)
O=C(Nc1cccc(O)c1)c1cccc(S(=O)(=O)Nc2cccc(O)c2)c1	rRNA inh HTS -16.1 | AID977621 inactive | AID977628 inactive
CCC1(C(=O)OC)CCc2c(cc(OC)c3ccccc23)C1=O (stereo unspecified)	rRNA inh HTS -27 (no result: PGC1a acetyl inh, ERAP1 inh) | AID977621 inactive | AID977628 inactive
COc1ccccc1CC(=O)NCc1csc(-c2cccs2)n1	rRNA inh HTS -21.2 | AID977621 inactive | AID977628 inactive
O=C(C[C@H]1CC[C@@H]2[C@H](COC[C@@H](O)CN2Cc2cccc(C(F)(F)F)c2)O1)NCCc1ccncc1	none (no result: CaV13 ICDI inh, ERAP1 inh)
C[C@@H]1CN([C@H](C)CO)C(=O)c2cc(NC(=O)CCN3CCOCC3)ccc2O[C@H]1CN(C)Cc1ccc(-c2ccccc2)cc1	none (no result: CaV13 ICDI inh)
C[C@@H]1CC(=O)N[C@@H](c2ccccc2)C/C=C\C[C@H](c2ccccc2)NC1=O	none (no result: PGC1a acetyl inh, DENV2 CPE rescue, CaV13 ICDI inh, ERAP1 inh)
COc1ccc(NC(=O)c2ccc(COc3ccccc3Br)o2)c(OC)c1	rRNA inh HTS -16 | AID977621 inactive | AID977628 inactive
CC(=O)Nc1cccc2c1O[C@@H](CN(C)C(=O)OC(C)(C)C)[C@H](C)CN(C)C2=O	none (no result: PGC1a acetyl inh, DENV2 CPE rescue, CaV13 ICDI inh, ERAP1 inh)
Cc1cccc(-c2nsc(SCC(=O)NCC3CCCO3)n2)c1 (stereo unspecified)	rRNA inh HTS -21.9 (no result: PGC1a acetyl inh) | AID977621 inactive | AID977628 inactive
Cc1cc(C(C)(C)C)oc1C(=O)N(CC(=O)NC1CCCC1)c1c(C)cccc1C	rRNA inh HTS -25 | AID977628 inactive
C[n+]1ccccc1/C=C/c1cc(Br)ccc1O	rRNA inh HTS -21.3 (no result: PGC1a acetyl inh) | AID977628 inconclusive
Cc1cc(C(=O)N2CCN(Cc3ccccc3)CC2)ccc1[N+](=O)[O-]	none (no result: PGC1a acetyl inh)
O=C(CSc1nc2ccccc2n1S(=O)(=O)c1cccc([N+](=O)[O-])c1)NCCc1ccccc1	rRNA inh HTS -33 (no result: PGC1a acetyl inh) | AID977621 inactive | AID977628 inactive
C[C@@H]1CCCCO[C@H](CN(C)C(=O)C2CCCCC2)[C@@H](C)CN([C@H](C)CO)C(=O)c2cc(NC(=O)Nc3ccc4c(c3)OCO4)ccc2O1	DENV2 CPE rescue inconclusive (no result: CaV13 ICDI inh)
COCC(=O)Nc1ccc2c(c1)OC[C@@H](C)N(C(=O)Cc1ccccn1)C[C@@H](C)[C@@H](OC)CN(C)C2=O	none (no result: CaV13 ICDI inh)
C[C@H]1CN([C@@H](C)CO)C(=O)c2cc(C#CCN(C)C)cnc2O[C@@H]1CN(C)Cc1cccc(F)c1	none (no result: CaV13 ICDI inh)
C[C@@H]1CN([C@@H](C)CO)C(=O)Cc2cc(NC(=O)Nc3cccc4ccccc34)ccc2O[C@@H]1CN(C)Cc1ccncc1	none (no result: rRNA inh HTS, CaV13 ICDI inh, GSIS activator)
CN(Cc1ccccc1NS(=O)(=O)c1ccc(Cl)cc1)C1CCCCC1	rRNA inh HTS -29 | AID977621 inactive | AID977628 inconclusive
CN(CC(=O)Nc1ccc(S(=O)(=O)N2CCCC2)cc1)CC(=O)Nc1ccc(F)c(F)c1F	rRNA inh HTS -33 (no result: PGC1a acetyl inh, DENV2 CPE rescue) | AID977621 inactive | AID977628 inconclusive
c1ccc(-c2nc(-c3cccnc3)cs2)cc1	rRNA inh HTS -24 | AID977621 inconclusive
O=C(C[C@H]1CC[C@@H]2[C@H](COC[C@H](O)CN2C(=O)c2ccccc2)O1)NCc1cccc(F)c1	none (no result: CaV13 ICDI inh)
COCC(=O)NC[C@@H]1[C@H](c2ccc(C3=CCCC3)cc2)[C@@H](CO)N1C(C)=O	none (no result: CaV13 ICDI inh)
COc1ccc(Cc2nnc(Nc3ccc(C)cc3)o2)cc1OC	rRNA inh HTS -19 | AID977628 inactive
CC1(C)CC2CC(C)(CN2c2ncnc3ccccc23)C1 (stereo unspecified)	rRNA inh HTS -27 | AID977621 inactive | AID977628 inconclusive
C[C@@H]1CN([C@@H](C)CO)C(=O)c2cc(NC(=O)Nc3cccc4ccccc34)ccc2O[C@@H]1CN(C)C(=O)Nc1ccc2c(c1)OCO2	none (no result: CaV13 ICDI inh)
